Assay results as given in the supplement of paper PMC11172423.

Columns and labels:
[1] = system: Falciformispora senegalensis CBS197.79; experiment: growth relative to untreated control; higher = less inhibition, active = 20 or less
Summary of the method: (§1)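 Viability readout used either MTS (2 h, 490 nm) or resazurin (600 nm). Before this, hyphal fragments of M. mycetomatis MM55 or F. senegalensis CBS197.79 in colourless RPMI 1640 with L-glutamine and MOPS (68–72% transmission at 660 nm) had been exposed in 96-well plates to compound at 100 or 25 µM for 7 days at 37 °C. Growth denotes metabolic activity relative to the untreated growth control, with a medium-plus-dye blank subtracted from both.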

[2] = system: Madurella mycetomatis MM55; experiment: as above
Summary of the method: as §1

Measured: growth

Cc1c(O)cccc1C(=O)N[C@@H](CSc1ccccc1)[C@H](O)CN1C[C@H]2CCCC[C@H]2C[C@H]1C(=O)NC(C)(C)C
inactive: [1]; 25 µM 107% | [1]; 100 µM 105% | [2]; 25 µM 83.9% | [2]; 100 µM 88.2%

O=C(c1ccc(Nc2nccc(-c3ccc(Cl)cc3)n2)cc1)N1CC[C@@H](CO)C1
inactive: [1]; 25 µM 91.1% | [1]; 100 µM 89.6% | [2]; 25 µM 113% | [2]; 100 µM 117%

CC(Nc1ccc2c(c1)OCCCO2)C(=O)Nc1cc(C(F)(F)F)ccc1N1CCOCC1 (configuration not stated)
inactive: [1]; 25 µM 87.5% | [1]; 100 µM 86.1% | [2]; 25 µM 97.8% | [2]; 100 µM 125%

CCCCOC(=O)c1c(C)cnc2ccccc12
inactive: [1]; 25 µM 90.5% | [1]; 100 µM 98.7% | [2]; 25 µM 86.7% | [2]; 100 µM 141%

Nc1nc(Nc2ccc3c(c2)CC[C@@H](N2CCCC2)CC3)nn1-c1cc2c(nn1)-c1ccccc1CCC2
active: [1]; 25 µM -3.21% | [1]; 100 µM 5.2% | [2]; 25 µM 4.07% | [2]; 100 µM 4.45%

CC(C)C[C@H](NC(=O)[C@H](Cc1ccccc1)NC(=O)c1cnccn1)B(O)O
inactive: [1]; 25 µM 103% | [1]; 100 µM 93.7% | [2]; 25 µM 113% | [2]; 100 µM 85.1%

COc1cccc(-c2ccc(NC(=O)C3=C(C(=O)O)CCC3)c(F)c2)c1
inactive: [1]; 25 µM 109% | [1]; 100 µM 105% | [2]; 25 µM 76.1% | [2]; 100 µM 91.5%

CCCOc1ccc(C(F)(F)F)cc1NC(=O)c1nc2nccc(C)n2n1
inactive: [1]; 25 µM 91.7% | [1]; 100 µM 90% | [2]; 25 µM 62% | [2]; 100 µM 84.4%

O=C1NCN(c2ccccc2)C12CCN(CCCC(c1ccc(F)cc1)c1ccc(F)cc1)CC2
active: [1]; 25 µM 3.66% | [1]; 100 µM 14.7% | [2]; 25 µM 7.29% | [2]; 100 µM 5.27%

Cc1ncc([N+](=O)[O-])n1CC(C)O (configuration not stated)
inactive: [1]; 25 µM 93.4% | [1]; 100 µM 100% | [2]; 25 µM 120% | [2]; 100 µM 128%

CCOc1cc([C@@H](CS(C)(=O)=O)N2C(=O)c3cccc(NC(C)=O)c3C2=O)ccc1OC
inactive: [1]; 25 µM 99.4% | [1]; 100 µM 99.6% | [2]; 25 µM 98.3% | [2]; 100 µM 90.4%

CC[C@H](C)[C@@H]1NC(=O)c2csc(n2)[C@H]([C@@H](C)CC)NC(=O)c2csc(n2)CNC(=O)c2nc1oc2C
inactive: [1]; 25 µM 83.8% | [1]; 100 µM 100% | [2]; 25 µM 64.4% | [2]; 100 µM 44.8%

Cc1ccc(-c2c3c(nc4sc(C(=O)Nc5ccc(F)cc5)c(N)c24)CCC3)cc1
inactive: [1]; 25 µM 81.3% | [1]; 100 µM 89.6% | [2]; 25 µM 110% | [2]; 100 µM 122%

CCCCCCO[C@@H](C)c1cccc(-c2csc(NC(=O)c3cc(Cl)c(/C=C(\C)C(=O)O)c(Cl)c3)n2)c1OC
inactive: [1]; 25 µM 80% | [1]; 100 µM 105% | [2]; 25 µM 81% | [2]; 100 µM 85.9%

Cc1cccc(Nc2nccc(-c3cccc(C#N)c3)n2)c1
inactive: [1]; 25 µM 80.6% | [1]; 100 µM 89.8% | [2]; 25 µM 84.1% | [2]; 100 µM 49.1%

Cc1nc2ccccn2c1C1(O)C(=O)Nc2c(Cl)cc(Cl)cc21 (configuration not stated)
inactive: [1]; 25 µM 101% | [1]; 100 µM 118% | [2]; 25 µM 99.3% | [2]; 100 µM 111%

Clc1ccc(Nc2nc3cnc(NC4CC4)nc3n2C2CCNCC2)cc1Cl
inactive: [1]; 25 µM 76.9% | [1]; 100 µM 91.4% | [2]; 25 µM 73.7% | [2]; 100 µM 73%

CC(C)N1CCN(c2ccc(OC[C@H]3CO[C@](Cn4cncn4)(c4ccc(Cl)cc4Cl)O3)cc2)CC1
inactive: [1]; 25 µM 20.1%
active: [1]; 100 µM 7.6% | [2]; 25 µM 3.57% | [2]; 100 µM 2.95%

Cc1cccnc1Nc1cn2cc(-c3cccc(OCC(F)(F)F)n3)ccc2n1
active: [2]; 100 µM 8.06%
inactive: [1]; 25 µM 96.5% | [1]; 100 µM 86.9% | [2]; 25 µM 119%

CCN(CC)Cc1ccccc1CNc1ccnc2ccsc12
inactive: [1]; 25 µM 103% | [1]; 100 µM 28.1% | [2]; 25 µM 75.4%
active: [2]; 100 µM 5.38%

CC1(O)CN(C(=O)c2cccc(NC(=O)c3ccc(Nc4ccccn4)cc3)c2)C1
inactive: [1]; 25 µM 106% | [1]; 100 µM 107% | [2]; 25 µM 55.8% | [2]; 100 µM 141%

CCN(CC)CCOc1ccc(C(O)(Cc2ccc(Cl)cc2)c2ccc(C)cc2)cc1 (configuration not stated)
active: [1]; 25 µM 7.03% | [1]; 100 µM 8.2% | [2]; 25 µM 3.26% | [2]; 100 µM 3.33%

C[C@H]1O[C@@H](O[C@H]2[C@@H](O)C[C@H](O[C@H]3[C@@H](O)C[C@H](O[C@H]4CC[C@@]5(C)[C@H](CC[C@@H]6[C@@H]5C[C@@H](O)[C@]5(C)[C@@H](C7=CC(=O)OC7)CC[C@]65O)C4)O[C@@H]3C)O[C@@H]2C)C[C@H](O)[C@@H]1O
inactive: [1]; 25 µM 99.5% | [1]; 100 µM 106% | [2]; 25 µM 82.1% | [2]; 100 µM 90.8%

CCO[C@@H]1[C@@H](OC)[C@H](C)O[C@@H](O[C@@H]2C[C@H]3CC[C@@H]4[C@@H](C=C5C(=O)[C@H](C)[C@@H](O[C@H]6CC[C@H](N(C)C)[C@@H](C)O6)CCC[C@H](CC)OC(=O)C[C@H]54)[C@@H]3C2)[C@@H]1OC
inactive: [1]; 25 µM 96.5% | [1]; 100 µM 85.7% | [2]; 25 µM 107% | [2]; 100 µM 128%

CC[C@@H]([C@H](C)O)n1ncn(-c2ccc(N3CCN(c4ccc(OC[C@@H]5CO[C@@](Cn6cncn6)(c6ccc(F)cc6F)C5)cc4)CC3)cc2)c1=O
inactive: [1]; 25 µM 25.2% | [1]; 100 µM 24.1%
active: [2]; 25 µM 6.56% | [2]; 100 µM 9.91%

Cc1cccnc1Nc1cn2cc(-c3ccnc(OC(C)C)n3)ccc2n1
inactive: [1]; 25 µM 101% | [1]; 100 µM 91% | [2]; 25 µM 36.1%
active: [2]; 100 µM 6.2%

CO[C@@H]1[C@H](N(C)C(=O)c2ccccc2)C[C@H]2O[C@]1(C)n1c3ccccc3c3c4c(c5c6ccccc6n2c5c31)C(=O)NC4
inactive: [1]; 25 µM 113% | [1]; 100 µM 89.5% | [2]; 25 µM 77.9% | [2]; 100 µM 87.3%

C=CC(C)(C)C1=C(O)C(=O)c2ccccc2C1=O
inactive: [1]; 25 µM 103% | [1]; 100 µM 101% | [2]; 25 µM 98.8% | [2]; 100 µM 164%

CC(C)Nc1ncc2nc(Nc3cc(F)cc(Cl)c3)n(C3CCNCC3)c2n1
inactive: [1]; 25 µM 101% | [1]; 100 µM 99.6% | [2]; 25 µM 91.1% | [2]; 100 µM 94.2%

FC(F)(F)c1cc(Cl)cc(Nc2nc3cnc(NCC4CC4)nc3n2C2CCNCC2)c1
active: [1]; 100 µM 17.6% | [2]; 100 µM 4.76%
inactive: [1]; 25 µM 95% | [2]; 25 µM 53.7%

C[C@@H]1[C@@H](NC(=O)c2cn3cc(Cl)ccc3n2)C[C@H]2C[C@@H]1C2(C)C
active: [2]; 100 µM 7.3%
inactive: [1]; 25 µM 95.5% | [1]; 100 µM 102% | [2]; 25 µM 69.5%

CO[C@H]1C[C@H](O[C@H]2[C@H](C)O[C@@H](O[C@@H]3/C(C)=C/C[C@@H]4C[C@@H](C[C@]5(C=C[C@H](C)[C@@H](C6CCCCC6)O5)O4)OC(=O)[C@@H]4C=C(C)[C@@H](O)[C@H]5OC/C(=C\C=C\[C@@H]3C)[C@]54O)C[C@@H]2OC)O[C@@H](C)[C@@H]1O
inactive: [1]; 25 µM 93.1% | [1]; 100 µM 88.5% | [2]; 25 µM 101% | [2]; 100 µM 125%

Cc1cc(C(=O)N2CCOc3c(cc(-c4csc5ccccc45)cc3OCCc3ccccn3)C2)n(C)n1
inactive: [1]; 25 µM 90.1% | [1]; 100 µM 91.1% | [2]; 100 µM 87.7%
active: [2]; 25 µM 5.62%

CN(C)CCCN1c2ccccc2Sc2ccc(Cl)cc21
inactive: [1]; 25 µM 22.7%
active: [1]; 100 µM 7.45% | [2]; 25 µM 4.01% | [2]; 100 µM 3.82%

CCn1cnc2c(N3CCCC(c4ccncc4)C3)ncnc21 (configuration not stated)
inactive: [1]; 25 µM 99.7% | [1]; 100 µM 94.6% | [2]; 25 µM 84.4% | [2]; 100 µM 62.5%

CN(C)c1ncc2nc(Nc3cc(Cl)cc(C(F)(F)F)c3)n(C3CCNCC3)c2n1
active: [2]; 100 µM 5.43%
inactive: [1]; 25 µM 102% | [1]; 100 µM 99.5% | [2]; 25 µM 86.2%

CC1(C)CCC(CO)(NC(=O)c2cc3c(F)cc(F)cc3[nH]2)CC1
inactive: [1]; 25 µM 93.1% | [1]; 100 µM 93.5% | [2]; 25 µM 28.6%
active: [2]; 100 µM 6.07%

FC(F)(F)c1ccnc(Nc2cn3cc(-c4ccc(N5CCOCC5)nc4)ccc3n2)n1
inactive: [1]; 25 µM 91.1% | [1]; 100 µM 92.1% | [2]; 25 µM 73.7% | [2]; 100 µM 132%

C[C@H]1O[C@@H](O[C@H]2[C@@H](O)C[C@H](O[C@H]3[C@@H](O)C[C@H](O[C@H]4CC[C@@]5(C)[C@H](CC[C@@H]6[C@@H]5CC[C@]5(C)[C@@H](C7=CC(=O)OC7)CC[C@]65O)C4)O[C@@H]3C)O[C@@H]2C)C[C@H](O)[C@@H]1O
inactive: [1]; 25 µM 99.1% | [1]; 100 µM 98% | [2]; 25 µM 94.5% | [2]; 100 µM 73.2%

Nc1nonc1-c1nc2c(-c3cccc(Cl)c3)nccc2n1CCCNC(=O)Cc1ccc(Cl)cc1
inactive: [1]; 25 µM 90% | [1]; 100 µM 110% | [2]; 25 µM 80.5% | [2]; 100 µM 121%

C[C@H](NC(=O)c1cc2ccc(Cl)cc2n1C)c1ccccc1
inactive: [1]; 25 µM 93.6% | [1]; 100 µM 81.7% | [2]; 25 µM 99.6% | [2]; 100 µM 81.1%

OC1(CN2CCC(Oc3cccc(C(F)(F)F)c3)CC2)CCNC1 (configuration not stated)
active: [1]; 100 µM 19.1% | [2]; 25 µM 5.37% | [2]; 100 µM 12.9%
inactive: [1]; 25 µM 98.5%

CCOc1ccc(-c2ccnc(Nc3cncc(OC)c3)n2)cc1C#N
inactive: [1]; 25 µM 100% | [1]; 100 µM 86.8% | [2]; 25 µM 88.5% | [2]; 100 µM 68.7%
